# Results with a measured potency or affinity are listed apart.
# System: Klebsiella pneumoniae
# Settings: Concentration 32 ug.mL-1;; ASSAY_TEST Inhibition of Bacterial Growth; detection method Absorption (OD600); MEDIA CAMHB; plate type 384well; NBS; CORNING #3640; time 18 hr
row,Structure (SMILES),Inhibition [%]
1,COc1ccccc1-n1ccn2c(SCc3ccc(C)cc3)nnc2c1=O,5.79
2,COc1ccc(-c2cc3c4nn(CC(=O)Nc5cc(OC)ccc5OC)c(=O)n4ccn3n2)cc1,11.83
3,Cc1ccc(Oc2nccn3c(=O)n(CC(=O)Nc4ccc5c(c4)OCO5)nc23)cc1,3.22
4,Cc1ccccc1Oc1nccn2c(=O)n(CC(=O)Nc3ccccc3C(F)(F)F)nc12,15.23
5,N#Cc1cccc(NC(=O)CSc2nnc3c4cc(-c5ccc(F)cc5)nn4ccn23)c1,16.47
6,Cc1ccccc1CSc1nnc2c(=O)n(-c3ccc(F)c(F)c3)ccn12,9.65
7,CCCCc1ccc(NC(=O)Cn2nc3c(N4CCN(c5ccccc5C)CC4)nccn3c2=O)cc1,-4.55
8,CCc1nnc2c(SCC(=O)Nc3ccc(OC)c(Cl)c3)nc3ccccc3n12,11.84
9,COc1ccccc1-n1ccn2c(SCC(=O)c3ccc(C)cc3C)nnc2c1=O,6.45
10,O=C(CSc1nnc2c3cc(-c4ccccc4)nn3ccn12)NCc1ccccc1Cl,7.7
11,CCc1nnc2c(=O)n(CC(=O)Nc3ccc(C(C)C)cc3)c3ccccc3n12,15.72
12,Cc1nnc2ccc(S(=O)(=O)N(Cc3cccc(F)c3)c3cccc(F)c3)cn12,2.6
13,Cc1nnc2ccc(S(=O)(=O)N(Cc3ccccc3)c3ccc(Cl)cc3)cn12,0.23
14,CC(=O)c1ccc(NC(=O)Cn2nc3ccc(-c4ccc(C)c(C)c4)nn3c2=O)cc1,0
15,O=C(CSc1nnc2c(=O)n(-c3ccc(Br)cc3)ccn12)c1c[nH]c2ccccc12,21.01
16,O=c1c2sccc2n2c(=O)n(Cc3ccc(F)cc3)nc2n1CCc1ccccc1,5.57
17,Cc1ccc(Cn2c(=O)c3ccccc3n3c(=O)n(CC(=O)Nc4ccc5c(c4)OCCO5)nc23)cc1,10.7
18,O=C(Cn1nc2c(N3CCSCC3)nc3ccccc3n2c1=O)NCc1ccccc1,13.9
19,Cc1nnc2c(S(=O)(=O)N(Cc3cccc(F)c3)c3ccc(C(C)C)cc3)cccn12,9.6
20,O=C(Cn1nc2c3cc(-c4ccc(F)cc4)nn3ccn2c1=O)NCc1ccccc1Cl,7.72
21,O=C(Cn1nc2c(N3CCOCC3)nccn2c1=O)NCc1ccc(Cl)cc1,8.43
22,CCCCOc1ccc(-c2cc3c4nnc(SCC(=O)Nc5ccc(C)c(F)c5)n4ccn3n2)cc1,6.88
23,Cc1cc(C)c(NC(=O)Cn2c(=O)c3nnc(C(C)C)n3c3ccccc32)c(C)c1,11.01
24,CC(C)CCn1c(=O)c2ccccc2n2c(=O)n(CC#N)nc12,17.73
25,Cc1cccc(-c2nc(CSc3nc4ccccc4n4c(C(C)C)nnc34)c(C)o2)c1,12.8

# System: Candida albicans
# Settings: Concentration 32 ug.mL-1; ASSAY_TEST Inhibition of Fungal Growth; detection method Absorption (OD530)
row,Structure (SMILES),Inhibition [%]
1,COc1cccc(NC(=O)Cn2nc3ccc(-c4ccc(C)c(C)c4)nn3c2=O)c1,8.09
2,O=c1n(Cc2ccc3c(c2)OCO3)nc2c(S(=O)(=O)N3CCCCC3)cccn12,3.52
3,COc1ccc(NC(=O)Cn2nc3c(SCc4ccc(Cl)cc4)nccn3c2=O)cc1OC,27.48
4,O=c1c2sccc2n2c(=S)[nH]nc2n1CC1CCCO1 (stereo not given),-1.18
5,COc1ccc(NC(=O)Cn2nc3ccc(-c4ccccc4)nn3c2=O)cc1,2.69
6,Cc1ccc(Cn2nc3c(=O)n(-c4ccc(C)c(C)c4)ccn3c2=O)cc1,3.7
7,O=C(CCc1nnc2c(N3CCCCC3)nc3ccccc3n12)NCc1ccc(Cl)cc1,2.29
8,O=C(NCc1ccccc1)c1ccc2nn(CC(=O)N3CCN(c4ccccc4F)CC3)c(=O)n2c1,4.65
9,O=C(Cn1nc2c(Oc3ccccc3)nccn2c1=O)Nc1ccccc1C(F)(F)F,0.13
10,COc1ccccc1-n1ccn2c(SCC(=O)Nc3ccc(C)c(F)c3)nnc2c1=O,2.55
11,CCOc1ccc(-n2ccn3c(SCC(=O)c4ccc(OC)c(OC)c4)nnc3c2=O)cc1,3.75
12,COc1cc(OC)c(NC(=O)Cn2nc3c(Sc4ccc(C)cc4C)nccn3c2=O)cc1Cl,4
13,CC1CC(C)CN(c2nccn3c(=O)n(CC(=O)Nc4cccc(C(F)(F)F)c4)nc23)C1 (stereo not given),1.5
14,CCc1ccc(N(Cc2ccccc2F)S(=O)(=O)c2cccn3c(CC)nnc23)cc1,4.59
15,O=C(Cn1nc2c(N3CCOCC3)nccn2c1=O)NCc1ccccc1Cl,3.88
16,COc1ccccc1-n1ccn2c(SCc3ccc(C)cc3)nnc2c1=O,2.57
17,COc1ccc(-c2cc3c4nn(CC(=O)Nc5cc(OC)ccc5OC)c(=O)n4ccn3n2)cc1,1.43
18,Cc1ccc(Oc2nccn3c(=O)n(CC(=O)Nc4ccc5c(c4)OCO5)nc23)cc1,-1.46
19,Cc1ccccc1Oc1nccn2c(=O)n(CC(=O)Nc3ccccc3C(F)(F)F)nc12,-0.33
20,N#Cc1cccc(NC(=O)CSc2nnc3c4cc(-c5ccc(F)cc5)nn4ccn23)c1,16.76

row,Structure (SMILES),Inhibition [%]
1,Cc1ccccc1CSc1nnc2c(=O)n(-c3ccc(F)c(F)c3)ccn12,4.14
2,CCCCc1ccc(NC(=O)Cn2nc3c(N4CCN(c5ccccc5C)CC4)nccn3c2=O)cc1,48.6
3,CCc1nnc2c(SCC(=O)Nc3ccc(OC)c(Cl)c3)nc3ccccc3n12,5.38
4,COc1ccccc1-n1ccn2c(SCC(=O)c3ccc(C)cc3C)nnc2c1=O,3.89
5,O=C(CSc1nnc2c3cc(-c4ccccc4)nn3ccn12)NCc1ccccc1Cl,0.55
6,CCc1nnc2c(=O)n(CC(=O)Nc3ccc(C(C)C)cc3)c3ccccc3n12,-0.82
7,Cc1nnc2ccc(S(=O)(=O)N(Cc3cccc(F)c3)c3cccc(F)c3)cn12,1.95
8,Cc1nnc2ccc(S(=O)(=O)N(Cc3ccccc3)c3ccc(Cl)cc3)cn12,-0.42
9,CC(=O)c1ccc(NC(=O)Cn2nc3ccc(-c4ccc(C)c(C)c4)nn3c2=O)cc1,0.28
10,O=C(CSc1nnc2c(=O)n(-c3ccc(Br)cc3)ccn12)c1c[nH]c2ccccc12,3.35
11,O=c1c2sccc2n2c(=O)n(Cc3ccc(F)cc3)nc2n1CCc1ccccc1,0.78
12,Cc1ccc(Cn2c(=O)c3ccccc3n3c(=O)n(CC(=O)Nc4ccc5c(c4)OCCO5)nc23)cc1,0.1
13,O=C(Cn1nc2c(N3CCSCC3)nc3ccccc3n2c1=O)NCc1ccccc1,0.65
14,Cc1nnc2c(S(=O)(=O)N(Cc3cccc(F)c3)c3ccc(C(C)C)cc3)cccn12,6.76
15,O=C(Cn1nc2c3cc(-c4ccc(F)cc4)nn3ccn2c1=O)NCc1ccccc1Cl,20.13
16,O=C(Cn1nc2c(N3CCOCC3)nccn2c1=O)NCc1ccc(Cl)cc1,3.53
17,CCCCOc1ccc(-c2cc3c4nnc(SCC(=O)Nc5ccc(C)c(F)c5)n4ccn3n2)cc1,11.03
18,Cc1cc(C)c(NC(=O)Cn2c(=O)c3nnc(C(C)C)n3c3ccccc32)c(C)c1,4.09
19,CC(C)CCn1c(=O)c2ccccc2n2c(=O)n(CC#N)nc12,2.65
20,Cc1cccc(-c2nc(CSc3nc4ccccc4n4c(C(C)C)nnc34)c(C)o2)c1,8.07
